Shown are actives, neighbours in structure and some others; about 4.4% of the full set was active somewhere.
USP1-UAF1 inh: Inhibitors of USP1/UAF1: Primary Screen; Ubiquitin carboxyl-terminal hydrolase 1 (Homo sapiens), O94782; recombinant USP1/UAF1, Ub-Rhodamine cleavage fluorescence; Potency, µM (top dose mostly 57.1 µM), without a hit: at the highest dose activity change, negative = inhibition, usual class: inhibitors; 390,000 compounds, 0.23% hits; AID 743255, 2014; active = well fitted inhibition curve with a large enough effect; inconclusive = small, poorly fitted or top-dose-only effect; inactive = no such curve, though single readings can be large or run the other way; also: potency is read from the fitted curve at half-maximal effect; % is scaled to controls: 0 for no effect and ±100 for the full control effect; nearly all actives have a fitted effect of over 60% in size
Target sequence (O94782 whole entry, looked up): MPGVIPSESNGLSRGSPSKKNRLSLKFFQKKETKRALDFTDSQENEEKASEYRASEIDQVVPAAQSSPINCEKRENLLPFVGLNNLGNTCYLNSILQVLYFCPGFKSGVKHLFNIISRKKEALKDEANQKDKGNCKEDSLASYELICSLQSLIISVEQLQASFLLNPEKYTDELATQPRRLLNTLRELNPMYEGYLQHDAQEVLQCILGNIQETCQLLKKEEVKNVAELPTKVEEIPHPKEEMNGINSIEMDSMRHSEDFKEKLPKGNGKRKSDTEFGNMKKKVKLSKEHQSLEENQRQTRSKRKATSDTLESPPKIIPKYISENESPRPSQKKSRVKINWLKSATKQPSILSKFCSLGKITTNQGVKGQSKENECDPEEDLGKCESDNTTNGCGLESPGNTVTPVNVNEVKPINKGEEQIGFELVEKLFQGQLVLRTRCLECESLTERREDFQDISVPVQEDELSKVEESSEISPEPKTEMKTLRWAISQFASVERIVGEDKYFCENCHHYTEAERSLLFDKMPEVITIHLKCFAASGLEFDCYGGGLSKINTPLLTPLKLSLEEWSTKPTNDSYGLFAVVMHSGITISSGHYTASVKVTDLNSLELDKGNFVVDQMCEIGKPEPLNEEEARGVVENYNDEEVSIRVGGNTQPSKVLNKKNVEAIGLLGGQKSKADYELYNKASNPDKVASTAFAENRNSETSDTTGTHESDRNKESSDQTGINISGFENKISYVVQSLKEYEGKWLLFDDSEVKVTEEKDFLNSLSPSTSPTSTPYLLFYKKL
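1 nM enzyme complex + cpd, 15 min RT; start with Ub-Rho 150nM final; kinetic fluorescence ex 480/em 540, 6 reads q60 s. Buffer 50mM HEPES pH 7.8, 0.5mM EDTA, 0.1 mg/ml BSA, 1mM TCEP, 0.01% Tween-20.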
TRHR ag: qHTS for Small Molecule Agonists and Allosteric Enhancers of Human TRH Receptor: Primary Screen for Agonists | Thyrotropin-releasing hormone receptor (Homo sapiens), P34981 | TRHR cells, calcium flux fluo-8, FDSS agonist mode | activation, % at 2 µM | 360,000 compounds, 0.18% hits | AID 493084, 2011; also: 0% is about no effect
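Read-out: compound-evoked intracellular calcium rise in TRHR cells, fluo-8 dye, kinetic FDSS fluorescence at 1 s/cycle following a 10-cycle baseline. Cells cultured overnight before dye loading (30 min–1.5 h, RT).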
TRHR enhancer: qHTS for Small Molecule Agonists and Allosteric Enhancers of Human TRH Receptor: Primary Screen for Enhancers; Thyrotropin-releasing hormone receptor (Homo sapiens), P34981; TRHR cells, fluo-8 calcium fluorescence, EC20 TRH enhancement; 360,000 compounds, 0.66% hits; enhancement, % at 2 µM; AID 493056, 2011; in the data active = enhancement above about 30%; also: 0% is about no effect
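Enhancer read-out: after compound pinning and an initial kinetic agonist-mode read, an EC20 of TRH (10 nM final) was injected and fluo-8 calcium signal (Ex 480/Em 530) followed at 1 s/cycle for 100 cycles in TRHR-expressing cells.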
D1 PAM: Potentiators of Human D1 Dopamine Receptor: qHTS; HEK293 TREx D1 cells, calcium flux, dopamine EC20 potentiation; AID 504651, 2011; potentiation, % at 10 µM; 360,000 compounds, 0.036% hits; D(1A) dopamine receptor (Homo sapiens), P21728; in the data active = potentiation above about 30%; also: 0% is about no effect
D1 ag: Allosteric Agonists of the Human D1 Dopamine Receptor: qHTS; HEK293 T-REx D1 cells, calcium flux, agonist mode; activation, % at 2 µM; 360,000 compounds, 1% hits; also: 0% is about no effect
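Inducible HEK293 T-REx D1 cells, force-coupled to calcium signalling, were plated at 4000 cells/well with tetracycline and held overnight at 30 C. After no-wash calcium dye loading, compound-evoked calcium rise over 180 s flagged agonists.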
D1 antagonist: Antagonist of Human D 1 Dopamine Receptor: qHTS; AID 504652, 2011; HEK293 TREx D1 cells, calcium flux, dopamine EC80; stronger effect = lower value; activity change, negative = inhibition, % at 10 µM; D(1A) dopamine receptor (Homo sapiens), P21728; 360,000 compounds, 3.2% hits; in the data active = activity change below about -30%; also: % is scaled to controls: 0 for no effect and ±100 for the full control effect
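Allosteric or orthosteric antagonism assessed as attenuation of the calcium response to EC80 dopamine, added 180 s after compound, in induced HEK293 Trex D1 cells loaded with no-wash calcium dye.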
* = called active by the depositor; [ ] = dose if it differs, or a comment. Rule as the data show it, unless noted: active = activation above about 30%; inactive = the rest.

CCc1c(C)nc(SCC(=O)Nc2nc(-c3ccc(OC)cc3)cs2)[nH]c1=O was read as USP1-UAF1 inh -13.7%, TRHR ag -0.2, TRHR enhancer 7.1, D1 PAM -1.6, D1 ag 9.3 and D1 antagonist -32.9*.
`O=C(C1=C(O)C(=O)N(CCN2CCOCC2)C1c1ccc([N+](=O)[O-])cc1)c1cccs1` (configuration not stated) gave USP1-UAF1 inh -17.5%, TRHR ag 0.5, TRHR enhancer -5.9, D1 PAM -0.9, D1 ag 1.8 and D1 antagonist -75.2*.
Screening CCOC(=O)CC1COc2ccccc2N1C(=O)c1cccc([N+](=O)[O-])c1 (configuration not stated) returned USP1-UAF1 inh -30.0%, TRHR ag -0.2, TRHR enhancer 31.1*, D1 PAM 7.5, D1 ag 2.3 and D1 antagonist 3.6.
Screening COc1ccccc1N1CCN(CC(O)COc2ccc(Cl)c(C)c2)CC1 (configuration not stated) returned USP1-UAF1 inh inconclusive, TRHR ag 0.5, TRHR enhancer -1.0, D1 PAM -4.9, D1 ag 13.1 and D1 antagonist -31.2*.
OC(CNCc1ccccc1)Cn1ccc2ccccc21 (configuration not stated) was read as USP1-UAF1 inh -6.9%, TRHR ag 0.1, TRHR enhancer 1.7, D1 PAM -1.1, D1 ag 13.5 and D1 antagonist -11.8.
For CCn1nnc2cc(C(=O)Nc3ccc(Cl)cc3C)ccc21 the results were USP1-UAF1 inh -22.2%, TRHR ag -0.8, TRHR enhancer -1.7, D1 PAM 1.6, D1 ag -1.0 and D1 antagonist 13.5.
For CCCCN(CC)Cc1c(O)ccc2c(-c3ccccc3)cc(=O)oc12 the results were USP1-UAF1 inh inconclusive, TRHR ag 0.0, TRHR enhancer 3.1, D1 PAM -9.7, D1 ag -0.7 and D1 antagonist -27.5.
`COc1ccc(OC)c(CNc2ncnc3c2nc2n3CCCC2)c1` gave USP1-UAF1 inh -17.1%, TRHR ag -0.9, TRHR enhancer -2.3, D1 PAM -1.9, D1 ag -0.1 and D1 antagonist -13.9.
For COC(=O)[C@@H]1C[C@H]2CC[C@H](O)C[C@H]2N1Cc1ccc(C(C)(C)C)cc1 the results were USP1-UAF1 inh -9.3%, TRHR ag -0.2, TRHR enhancer 6.3, D1 PAM -8.1, D1 ag 1.9 and D1 antagonist -34.4*.
`Clc1ccccc1CSc1nnc(Cn2cnc3ccccc32)n1-c1ccccc1` gave USP1-UAF1 inh -2.9%, TRHR ag -0.5, TRHR enhancer 3.8, D1 PAM 0.1, D1 ag 2.3 and D1 antagonist -82.3*.
`O=C(NCCn1cc(SCc2ccccc2Cl)c2ccccc21)c1cccs1` gave USP1-UAF1 inh -20.4%, TRHR ag 0.9, TRHR enhancer 1.4, D1 PAM -4.3, D1 ag 2.3 and D1 antagonist 0.6.
`Cn1nc(-c2ccccc2)c2nc3ccccc3nc21` gave USP1-UAF1 inh inconclusive, TRHR ag 54.5*, TRHR enhancer 0.8, D1 PAM 3.6, D1 ag 94.4* and D1 antagonist 5.1.
For Cc1csc(SCC(=O)c2cc(C)n(Cc3cccs3)c2C)n1 the results were USP1-UAF1 inh -5.5%, TRHR ag 0.6, TRHR enhancer -6.7, D1 PAM -1.1, D1 ag 11.2 and D1 antagonist -16.8.
COc1ccccc1NC(=O)C(=O)NCC(c1ccco1)N1CCc2ccccc21 (configuration not stated) was read as USP1-UAF1 inh -8.2%, TRHR ag 0.3, TRHR enhancer 32.9*, D1 PAM -1.1, D1 ag 0.1 and D1 antagonist 11.6.
For CCN(CC)S(=O)(=O)c1ccc(NC(=O)c2ccc(N(C)S(C)(=O)=O)cc2)cc1 the results were USP1-UAF1 inh -8.2%, TRHR ag 1.5, TRHR enhancer -3.8, D1 PAM -12.1, D1 ag 8.2 and D1 antagonist -35.9*.
Screening C/C=C\C=C/C(=O)Nc1cccc(C2=NOC3(C2)C[C@@H](C(N)=O)N(C(=O)c2ccc(Cl)cc2)C3)c1 (some centres not stated) returned USP1-UAF1 inh -26.4%, TRHR ag 0.5, TRHR enhancer 1.3, D1 PAM -2.2, D1 ag 3.4 and D1 antagonist -30.0*.
Screening NC(=O)C1CCN(C(=O)c2ccc3ccccc3c2)CC1 returned USP1-UAF1 inh -2.3%, TRHR ag -0.2, TRHR enhancer -1.1, D1 PAM 7.3, D1 ag 4.1 and D1 antagonist -20.1.
COc1ccc(OCC(=O)N2CCN(c3cccc(Cl)c3)CC2)cc1 was read as USP1-UAF1 inh -20.0%, TRHR ag -1.2, TRHR enhancer -0.7, D1 PAM -0.4, D1 ag -1.1 and D1 antagonist 4.7.
Screening Cc1ccc(S(=O)(=O)NC(C(=O)Oc2ccc3c(C(F)(F)F)cc(=O)oc3c2)c2ccccc2)cc1 (configuration not stated) returned USP1-UAF1 inh -2.8%, TRHR ag 12.8, TRHR enhancer 9.2, D1 PAM -5.8, D1 ag 56.9* and D1 antagonist -9.0.
For Cc1cccc(Cn2cccc2CNS(=O)(=O)c2ccc(C)c(C)c2)c1 the results were USP1-UAF1 inh inconclusive, TRHR ag 1.6, TRHR enhancer -8.1, D1 PAM 0.2, D1 ag 19.5 and D1 antagonist -7.3.
`CC1(C)C2CCC(C2)C1C/C=N/NC(N)=S` (configuration not stated) gave USP1-UAF1 inh -11.6%, TRHR ag 0.1, TRHR enhancer 32.6*, D1 PAM -6.2, D1 ag 1.0 and D1 antagonist -1.4.
For Cc1ccc(Nc2nc(N3CCOCC3)c3ccccc3n2)cc1 the results were USP1-UAF1 inh -18.4%, TRHR ag -0.4, TRHR enhancer 3.7, D1 PAM -12.7, D1 ag 1.2 and D1 antagonist -59.7*.
Screening CSc1cccc(CN2CCC(CO)(Cc3cccc(C(F)(F)F)c3)CC2)c1 returned USP1-UAF1 inh -9.5%, TRHR ag 6.4, TRHR enhancer -9.3, D1 PAM -1.1, D1 ag 41.4* and D1 antagonist 12.8.
